# According to PubChem BioAssay AID371 (SRMLSC, 2006):
# Among all 3,300 compounds or so, about 280 (8.5%) were called active.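 How the source made its calls: active means mean growth inhibition over the two runs of 50% or more; inactive means mean growth inhibition under 50%.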 Many of the other results were omitted from the sample, so actives are more common in it than they were.
# Test: A549 NSCLC cell proliferation inhibitors – ATP luminescence, human non-small cell lung line, primary screen (AID 371);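 further: compound exposure lasted 72 h before the ATP read; 0% = untreated cell signal and 100% = no luminescence left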
# Details: at 10 µM, active compounds read high
row,SMILES,growth inhibition
1,CCCc1nc(NC2CCCCC2)c(C#N)c2c1COC(C)(C)C2,51.4% (active)
2,c1ccc2c(NCC3CCCO3)nc(-c3ccncc3)nc2c1 (configuration not stated),13.1% (inactive)
3,Cn1c(=O)c2c3c(sc2n2c(SCC(N)=O)nnc12)CC(C(C)(C)C)CC3 (configuration not stated),69.8% (active)
4,CCOC(=O)c1c(CN2CCCCC2)oc2ccc(OC)cc12,5.15% (inactive)
5,CN=C(c1ccco1)n1c(=S)nc(-c2ccco2)n(C)c1=S,5.55% (inactive)
6,N#Cc1nc(-c2cccs2)oc1NCc1ccccc1,37.1% (inactive)
7,CC(=O)N(Cc1ccccc1)c1ccc(C(=O)O)cc1,-0.07% (inactive)
8,CCOc1ccc(C2=Nn3c(nnc3-c3ccccn3)SC2)cc1,42.3% (inactive)
9,CN1CCN(C2=Nc3ccccc3Oc3ccc(Cl)cc32)CC1,18.5% (inactive)
10,COc1ccc(Nc2cc(C)nc3ccccc23)cc1,31.3% (inactive)
11,c1cncc(Oc2cccc(Oc3cccnc3)c2)c1,20.7% (inactive)
12,COc1ccc(C2=Nn3c(nnc3-c3ccccc3)SC2)cc1OC,8.86% (inactive)
13,CCOC(=O)c1ccc(NCC(O)COc2ccccc2)cc1 (configuration not stated),31.1% (inactive)
14,CCOP(=O)(c1ccccc1)c1nc(-c2ccc(F)cc2)oc1N1CCCCC1 (configuration not stated),35.1% (inactive)
15,Cc1noc(NS(=O)(=O)c2ccc(NC(=O)COc3ccccc3)cc2)c1C,-8.3% (inactive)
16,CN(C)c1ccc(C2C3C(=O)N(c4ccc(C(=O)O)cc4)C(=O)C3ON2c2ccccc2)cc1 (configuration not stated),4.19% (inactive)
17,COC(=O)c1ccc(C2/C(=C(\O)c3ccc4c(c3)OCCO4)C(=O)C(=O)N2CCCN(C)C)cc1 (configuration not stated),3.46% (inactive)
18,COC(=O)c1cc2c(=O)n3cccc(C)c3nc2n(Cc2cccnc2)c1=N,2.48% (inactive)
19,CCOc1ccc(Cc2nc(N)nc(N)n2)cc1,2.96% (inactive)
20,Cn1c(N2CCOCC2)nc2c1c(=O)n(Cc1ccc(Cl)cc1)c(=O)n2C,17.2% (inactive)
21,COc1ccc(-n2c(SCC(N)=O)nc3sc4c(c3c2=O)CCN(C)C4)cc1,8.23% (inactive)
22,CCCn1c(SCC#N)nc2c(c1=O)C1(CCCC1)Cc1ccccc1-2,21.2% (inactive)
23,Cc1cc(C)n(C(=O)CSc2nc3ccccc3o2)n1,-7.75% (inactive)

row,SMILES,growth inhibition
1,C=CCOC(=O)C(C#N)c1nc2ccccc2nc1N1CCC(C(=O)OCC)CC1 (configuration not stated),45.6% (inactive)
2,CC(=O)/C(C#N)=C1\NC(=O)C(Cc2ccccc2Cl)S1 (configuration not stated),61.9% (active)
3,CCCCC1CC1C(=O)Nc1ccc(OC)c(OC)c1 (configuration not stated),11% (inactive)
4,CCN1CCc2c(C#N)c(NCc3ccccc3)nc(N(CC)CC)c2C1,67.3% (active)
5,O=C(O)CCCC(=O)N1CCN(C(c2ccccc2)c2ccccc2)CC1,0.62% (inactive)
6,N#Cc1c(N2CCOCC2)nc(-c2ccco2)c2c1CCCC2,7.04% (inactive)
7,CCOC(=O)C1/C(=N\O)CC(C)(O)C(C(=O)OCC)C1c1ccc(N(C)C)cc1 (configuration not stated),7.47% (inactive)
8,c1cc(-c2nnc3sc(C4CCCCC4)nn23)ccn1,-0.46% (inactive)
9,CCSc1nnc(NC(=O)C(C(F)(F)F)C(F)(F)F)s1,7.68% (inactive)
10,O=C(NCCO)C1(c2ccccc2)CCCC1,0.3% (inactive)
11,CCOC(=O)C1=C(C)NC(=O)NC1c1ccc2c(c1)OCO2 (configuration not stated),5.16% (inactive)
12,CC(C)(C)OC(=O)N1CC=C2C(C#N)=C(N)C(C#N)(C#N)[C@H](c3cccnc3)[C@H]2C1,9.35% (inactive)
13,O=C(C1=C(O)C(=O)N(CCCN2CCOCC2)C1c1ccccn1)c1cccs1 (configuration not stated),1.45% (inactive)
14,CC(=O)Nc1ccc(OC(=O)CC2SC(=O)NC2=O)cc1 (configuration not stated),1.99% (inactive)
15,CCCCC(C(=O)O)C(C)CC(=O)Nc1cccc(C(=O)O)c1 (configuration not stated),-1.54% (inactive)
16,CCCCCCc1cc2cc(C(=O)NC)c(=N)oc2cc1O,87.4% (active)
17,Cn1c[n+](C)cc1/C=N/O,-3.08% (inactive)
18,O=C(N(c1ccccc1)c1ccccc1)n1ccnc1,7.93% (inactive)
19,Cc1cc(-c2cc(-c3ccc(Cl)cc3)nc(N)c2C#N)co1,30.1% (inactive)
20,CCN1CCc2c(C#N)c(N3CCCCC3)nc(NCc3ccccc3)c2C1,88.8% (active)
21,O=c1c2c3c(sc2n2cnnc2n1Cc1ccccc1)CN(Cc1ccccc1)CC3,70.5% (active)
22,COc1cccc(C2=CC(c3ccc(N(C)C)cc3)n3nnnc3N2)c1 (configuration not stated),58.6% (active)
23,c1cncc(-c2nnc3sc(C4CCCCC4)nn23)c1,25.4% (inactive)

row,SMILES,growth inhibition
1,COC(=O)CN(c1nc(C)cc(OC)n1)S(=O)(=O)c1ccccc1,12.9% (inactive)
2,CC1C[C@@]2(NC(=O)NC2=O)C(C)CN1C (some centres not stated),2.94% (inactive)
3,O=C(NC1CCCCC1)Nn1c(-c2ccccc2)nc2ccccc2c1=O,5.81% (inactive)
4,CSc1nc(Oc2ccc(=O)[nH]n2)nc(N(C)C)n1,2.49% (inactive)
5,O=C1NC2c3ccccc3C(=O)N2c2c1cnn2-c1ccccc1 (configuration not stated),36.6% (inactive)
6,C=CCc1cccc(/C=N/n2cnnc2)c1O,2.3% (inactive)
7,Cc1ccc2[nH]c3c(N4CCN(Cc5ccccc5)CC4)ncnc3c2c1,80.6% (active)
8,O=C(O)CC(SCc1ccc(C(=O)O)o1)C(=O)O (configuration not stated),-5.57% (inactive)
9,O=c1c2ccccc2ncn1Cc1ccco1,1.72% (inactive)
10,CC(=O)Oc1ccc(C(c2ccc(OC(C)=O)cc2)c2ccccn2)cc1,14.2% (inactive)
11,Cc1ccc(-c2nnc(-c3ccccc3)o2)cc1Br,10.3% (inactive)
12,N#Cc1ccc(-c2ccc(OCC(O)Cn3nnc4ccccc43)cc2)cc1 (configuration not stated),57.7% (active)
13,CCOC(=O)C1=C(C)NC(C)=C(C(=O)OC)C1c1cccc(Cl)c1Cl (configuration not stated),79.5% (active)
14,Cn1c(=O)c2c(nc(NCCCO)n2Cc2cccc(C(F)(F)F)c2)n(C)c1=O,29.2% (inactive)
15,CN(C)C(CN1C(=O)C2CC=CCC2C1=O)c1cn(C)c2ccccc12 (configuration not stated),-4.21% (inactive)
16,O=C(NCCc1ccccc1)/C(=N\O)c1ccccc1,10.9% (inactive)
17,O=C(O)c1cc(O)c2c(c1)C(=O)c1cccc(O)c1C2=O,59.2% (active)
18,N#C/C(C(=O)NCc1ccco1)=C1/SC(Cc2ccc(Cl)cc2)C(=O)N1c1ccccc1 (configuration not stated),5.74% (inactive)
19,Cn1c(=O)c2c(nc(NCc3ccco3)n2Cc2ccc(Cl)cc2Cl)n(C)c1=O,0.48% (inactive)
20,c1ccc(-c2nc(NCC3CCCO3)c3ccccc3n2)nc1 (configuration not stated),60.2% (active)
21,COc1ccc(/C(O)=C2/C(=O)C(=O)N(CCN3CCOCC3)C2c2ccccn2)cc1 (configuration not stated),7.6% (inactive)
